# Source: PubChem (National Center for Advancing Translational Sciences (NCATS))
# IL-1B inflam inh – inhibitors of inflammasome signaling (IL-1 beta secretion); THP-1 LPS/ATP IL-1B secretion, AlphaLISA, 16 h; active compounds read low; 4.7% of 360,000 active; activity change, % at 57.5 µM; AID 743279; in the data active = activity change below about -50%; inconclusive = mostly about -30% to -49%; note: % is set by controls: 0 for no effect and ±100 for the full control effect
#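 THP-1 cells pretreated 1 hr with compounds (up to 57.5 uM final), then stimulated with LPS (250 ng/mL final) plus ATP (1.25 mM final); secreted IL-1B measured by AlphaLISA after 16 hr, decreased signal indicating inhibition.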
# KB-V1 MDR tox – kills drug-selected multidrug resistant KB-V1 cells; AID 1347076; KB-V1 MDR cells viability, CellTiter-Glo, 72 h; 3.4% of 400,000 active; Potency, µM (top dose mostly 46.1 µM), usual class: cytotoxic; note: potency is the fitted concentration of half-maximal effect; % is set by controls: 0 for no effect and ±100 for the full control effect; nearly all actives have a fitted effect of over 60% in size
#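 Luminescent ATP read-out (CellTiter-Glo, 10 min) measures survival of drug-selected KB-V1 MDR cells after 72 h, 37 degrees C compound exposure. Medium: phenol-red-free DMEM, 10% FBS. Values from fitted concentration-response curves.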
# MCF10A rereplic – inducers of DNA re-replication in MCF 10A breast cells | 2.9% of 350,000 active | MCF 10A DNA re-replication, Hoechst nuclear intensity, 48 h | Potency, µM (top dose mostly 46.1 µM), for inactives: top-dose activity, positive = re-replication, actives largely listed as activators; note: potency is the fitted concentration of half-maximal effect; % of control where 0% means no effect; nearly all actives have a fitted effect of over 50% in size
# KB-3-1 tox – kills parental KB-3-1 adenocarcinoma cells; KB-3-1 viability, CellTiter-Glo ATP luminescence, 72 h; Potency, µM (series often up to 46.1 µM), hits mostly cytotoxic; 1.4% of 400,000 active; note: potency is the fitted concentration of half-maximal effect; % is set by controls: 0 for no effect and ±100 for the full control effect; nearly all actives have a fitted effect of over 60% in size
#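 Here the drug-naive KB-3-1 line serves as comparator for MDR sub-line selectivity; cells received compound titrations, 72 h at 37 °C, then CellTiter-Glo readout.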
# SW480 rereplic – induces DNA re-replication in SW480 colon adenocarcinoma cells | 1.8% of 340,000 active | SW480 DNA re-replication, Hoechst DNA content imaging, 48 h | Potency, µM (highest dose often 46.1 µM), without a hit: at the highest dose re-replication activation, usual class: activators; note: potency is the fitted concentration of half-maximal effect; % of control where 0% means no effect; nearly all actives have a fitted effect of over 55% in size
#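 250 cells/well; 23 nL cpd via pin tool; 48 hr, 37 C, 5% CO2; Hoechst 40 min; imager read of total nuclear intensity, ex 405/em 500-530 nm.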
# Numbers without * were called inactive; i = inactive; ? = inconclusive; . = no result given. Rows were chosen to be rich in hits. Some 9.9% of all compounds tested hit in one or more screens of this group. Unless noted, calls come from the whole dose curve; as a rule, active = well fitted curve in the direction sought with a large enough effect; inconclusive = small, poorly fitted or top-dose-only effect, or another doubt; inactive = no such curve, though single readings can be large; an effect the other way counts as inactive or inconclusive.
SMILES,IL-1B inflam inh,KB-V1 MDR tox,MCF10A rereplic,KB-3-1 tox,SW480 rereplic
C=CCn1c(SCC(=O)OCC)nc2cc(C(=O)NCc3ccco3)ccc2c1=O,34.0,i,27.3%,i,-14.8%
COc1cccc(C(=O)Nc2sc3c(c2C#N)CCN(C(C)=O)C3)c1,70.9,?,4.61µM*,5.17µM*,4.61µM*
Cc1cc(N2CCN(C(=O)c3ccco3)CC2)n2nc(-c3cccc(F)c3)cc2n1,-23.7,i,23.1µM*,i,?
CCCCN1CCCCC1(C)C(=O)NCc1ccc2c(c1)OCO2 (stereo not drawn),17.3,i,.,i,.
CC(C)(C)CC(C)(C)c1ccc(O)c(CN2CCN(CCC#N)CC2)c1,-56.6*,?,18.4µM*,i,?
Cn1c(N)c(C(=O)COC(=O)c2ccccc2C(=O)c2ccccc2)c(=O)n(C)c1=O,0.0,i,16.4%,?,-0.5%
O=S(=O)(c1cccc(NC(=S)N2CCN(c3ccc(F)cc3)CC2)c1)C(F)F,-3.3,i,?,i,18.4µM*
Fc1ccc(N2CCN(c3ncnc4[nH]ncc34)CC2)cc1,.,i,.,i,.
CC(C)(C)NC(=O)C(c1ccccn1)N(C(=O)c1csnn1)C1CCCCC1 (stereo not drawn),-15.8,i,-8.2%,i,-11.4%
COc1cc2c(NC3CCN(C)CC3)nc(N3CCCN(C)CC3)nc2cc1OCCCCN,.,i,.,?,.
O=C(Nc1nc(-c2ccc([N+](=O)[O-])cc2)cs1)c1c(F)cccc1F,-5.9,i,-1.0%,i,?
O=C1NCCc2c1[nH]c1ccc([N+](=O)[O-])cc21,?,0.92µM*,0.7%,1.64µM*,9.8%
CCOc1cc(C=C(C#N)C#N)ccc1Oc1ccc([N+](=O)[O-])cn1,-28.6,i,-0.5%,i,17.4%
CCOC(=O)C1(C)CCN1C(=O)c1cncc(Br)c1 (stereo not drawn),0.0,i,.,i,.
COc1cccc(C(=O)Nc2sc3c(c2C(=O)O)CCCC3)c1,-13.5,?,9.6%,18.4µM*,-1.1%
O=C(Cc1ccc(F)cc1)N1CCN(c2ccc([N+](=O)[O-])cc2)CC1,-3.4,i,1.9%,i,1.7%
COc1ccc(C(C)NCCC(c2ccc(OC(C)C)cc2)c2ccccc2OC)cc1 (stereo not drawn),-98.5*,16.4µM*,23.1µM*,20.6µM*,?
CCn1c(=O)cc(SCC(=O)Nc2ccc(C)c(F)c2)c2ccccc21,.,i,.,i,.
Cc1noc(C)c1CSCC(=O)Nc1cc(S(=O)(=O)N2CCOCC2)ccc1OCC(F)(F)F,-7.2,i,0.4%,i,-2.9%
O=C1NC[C@H](CCCCN2C[C@H](Cc3ccc(O)cc3)N(CCc3ccccc3)C(=O)C2=O)N(CC2CCCCC2)C1=O,-2.2,i,.,i,.
Cc1ccc(S(=O)(=O)Nc2ccccc2/C=N/c2nc3ccccc3n2C(C)C)cc1,-4.3,i,20.6µM*,i,8.1%
COc1cccc(CNCc2cccnc2)c1OCc1ccccc1,23.5,?,?,i,2.5%
CCN(CC)S(=O)(=O)c1ccc(OC(C)C)c(NC(=O)C2=COCCO2)c1,5.3,7.31µM*,7.1%,i,1.8%
COc1ccc(/C=N/NC(=O)CCn2cnc(-c3ccccc3)c2-c2ccccc2)cc1,0.0,i,1.64µM*,5.17µM*,3.26µM*
COc1ccc(-c2nc(N)ncc2-c2ccccc2)c(O)c1,-21.6,?,1.5%,i,-1.2%
SMILES,IL-1B inflam inh,KB-V1 MDR tox,MCF10A rereplic,KB-3-1 tox,SW480 rereplic
CCN(CC)c1ccc(S(=O)(=O)N2CCCCC2)cc1NC(=O)CSCc1c(C)noc1C,?,i,29.0%,23.1µM*,0.6%
NNc1nc(-c2ccccc2)cc(-c2ccc(Br)cc2)n1,-55.7*,?,14.0%,?,?
O=C1C=CC(=O)c2c(O)c(N3CCN(CCO)CC3)c(Cl)c(O)c21,-73.4*,?,0.2%,5.17µM*,0.651µM*
COc1cc(/C=N/n2nnnc2N)cc(OC)c1OC,-6.6,i,9.2%,i,0.1%
Cc1ccc(NC(=O)NCc2c(-n3cccc3)sc3c2CCCC3)c(Cl)c1,.,i,.,i,.
Cc1cc(CN(C)Cc2cn(C)nc2-c2ccc(Oc3ccccc3)cc2)on1,-27.3,9.2µM*,3.8%,i,0.5%
